Rows were chosen to be rich in hits. Some 3.3% of all compounds tested hit in one or more screens of this group.
GSIS activator: GLuc luminescence reporter in INS-1E cells, primary screen for activators of glucose-dependent secretion of insulin | actives 0.61% (n = 370,000) | INS-1E GLuc reporter insulin secretion, 2-3 h | activation, % at 16.6 µM | AID 743287, 2014;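 active = lowest replicate activation of at least 40%, so every replicate reaches that level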;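 note: 0% = median of neutral control wells and 100% = median of IBMX positive control wells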
SIRT5 block: SIRT5 desuccinylase inhibitors, primary screen, biochemical, fluorescence imaging, single point, set 5; NAD-dependent protein deacylase sirtuin-5, mitochondrial (Homo sapiens), Q9NXA8; Purified SirT5, succinyl-peptide AMC, trypsin-coupled fluorescence; inhibition, % at 15 µM; actives 1.1% (n = 330,000); in the data active = inhibition above about 15%
FGF22 binding: binders of human FGF22 protein, primary screen, FGF22 synaptogenesis inhibitor project, biophysical, thermal shift, single point; activity (Tm shift, normalised), % at 9.99 µM; Fibroblast growth factor 22 (Homo sapiens), Q9HCT0; actives 1.5% (n = 340,000); recombinant FGF22 thermal shift, SYPRO orange fluorescence; percent of sucrose octasulfate shift, DMSO zero;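 active = mean Tm shift, scaled 0 neutral to 100 positive control, at about 1.3% or above, every replicate too, limit read from the data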
Casp6 inh: human caspase-6 inhibitors, primary screen, biochemical, VEID-R110 fluorescence, single point, set 2. inhibition, % at 12.5 µM. AID 686996, 2013. actives 0.53% (n = 350,000). purified caspase-6, Z-VEID-R110 cleavage fluorescence;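 active = mean inhibition across replicates at least about 35%, with every replicate also reaching that limit, limit read from the data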;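 note: 0% = median of neutral control wells and 100% = no fluorescence left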
ERAP1 HTS inh: human ERAP1 aminopeptidase inhibitors, primary screen, biochemical, single point, plate reader | Endoplasmic reticulum aminopeptidase 1 (Homo sapiens), Q9NZ08 | recombinant ERAP1, Leu-AMC fluorescence, 60 min | inhibition, % at 10.7 µM | actives 0.15% (n = 340,000) | AID 652197, 2013;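 active = mean replicate inhibition of at least 30%, or all replicates individually reaching that 30% level; inactive = mean below 30% and not every replicate reaching it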;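 note: 0% = neutral control wells and 100% = L-leucinethiol positive control wells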
Target sequence (Q9NZ08 whole entry, looked up): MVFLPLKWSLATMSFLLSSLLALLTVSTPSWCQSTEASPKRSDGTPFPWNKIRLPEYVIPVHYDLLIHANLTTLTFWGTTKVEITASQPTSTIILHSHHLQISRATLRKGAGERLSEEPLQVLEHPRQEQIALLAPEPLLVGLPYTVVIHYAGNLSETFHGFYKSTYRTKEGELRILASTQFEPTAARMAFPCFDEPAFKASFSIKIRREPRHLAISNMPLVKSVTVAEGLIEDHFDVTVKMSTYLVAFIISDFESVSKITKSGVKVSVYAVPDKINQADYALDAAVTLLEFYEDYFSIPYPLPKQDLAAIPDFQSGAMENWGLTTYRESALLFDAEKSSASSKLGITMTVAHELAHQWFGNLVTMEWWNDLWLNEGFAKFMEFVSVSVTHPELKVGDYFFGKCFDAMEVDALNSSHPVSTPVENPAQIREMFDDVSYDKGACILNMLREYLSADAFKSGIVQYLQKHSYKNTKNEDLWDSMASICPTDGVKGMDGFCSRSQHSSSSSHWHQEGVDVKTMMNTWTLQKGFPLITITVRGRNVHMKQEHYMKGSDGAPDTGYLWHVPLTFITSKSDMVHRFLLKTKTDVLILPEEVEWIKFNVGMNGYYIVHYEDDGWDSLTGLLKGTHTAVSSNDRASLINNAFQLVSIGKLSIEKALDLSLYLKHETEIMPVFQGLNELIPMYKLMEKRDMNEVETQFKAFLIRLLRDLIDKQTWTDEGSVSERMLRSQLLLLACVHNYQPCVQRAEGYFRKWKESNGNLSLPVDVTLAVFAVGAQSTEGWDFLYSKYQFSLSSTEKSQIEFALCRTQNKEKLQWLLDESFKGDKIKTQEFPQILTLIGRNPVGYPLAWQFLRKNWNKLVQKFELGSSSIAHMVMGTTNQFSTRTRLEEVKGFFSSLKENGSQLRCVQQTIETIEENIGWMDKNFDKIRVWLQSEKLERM
An asterisk follows results filed as active; / = not tested or not shown; ! = not confirmed by another sample.

SMILES | GSIS activator | SIRT5 block | FGF22 binding | Casp6 inh | ERAP1 HTS inh
CCN(C(=O)COC(=O)c1ccccc1NC(=O)c1ccco1)C1CCS(=O)(=O)C1 (stereo unspecified) | 13 | -1 | 43* | 2 | 1
CCN(CC(=O)Nc1ccccc1C(F)(F)F)C(=O)c1ccc2c(=O)n3c(nc2c1)CCC3 | 7 | 22* | 0 | -128 | 1
O=[N+]([O-])c1cc(C(F)(F)F)ccc1N1CCN(CCO)CC1 | -10 | -2 | 43* | 1 | 2
Cc1ccc2nc(N3C(=O)C(O)=C(C(=O)c4ccc(C)o4)C3c3ccc(O)cc3)sc2c1 (stereo unspecified) | / | 22* | / | 29 | 5
Nc1c(C(=O)Nc2ccc(F)cc2)nnn1-c1cccc(C(F)(F)F)c1 | -27 | -3 | 0 | 10 | 0
COc1ccccc1NC(=O)N(C)C[C@@H]1OCc2cn(nn2)CCCC(=O)N([C@@H](C)CO)C[C@@H]1C | -4 | -2 | 0 | 2 | 0
O=C(Nc1ccc(Cl)cc1)N1CCN(c2ncccn2)CC1 | -8 | -2 | 0 | 0 | -10
Cc1cccc(-c2ccc([C@H]3[C@@H](CO)N4C(=O)CN(S(=O)(=O)c5cccc(F)c5)C[C@@H]34)cc2)c1 | -23 | 17* | -1 | -3 | -3
C[C@H]1CN([C@@H](C)CO)C(=O)c2cc(NC(=O)CCC(F)(F)F)ccc2O[C@H]1CN(C)C | 8 | 17* | 0 | 2 | -1
O=C(C[C@H]1C[C@H](C(=O)N2CCCCC2)[C@@]2(CCc3ccccc3)c3[nH]c4ccc(Cl)cc4c3CCN2C1=O)NCc1cccc(C(F)(F)F)c1 | 0 | / | 34* | 0 | /
O=C(Nc1ccccc1N1CCCC1)c1ccc([N+](=O)[O-])cc1Cl | 4 | 2 | 44* | 1 | 2
C[C@@H]1CCCCO[C@H](CN(C)S(=O)(=O)c2cn(C)cn2)[C@@H](C)CN([C@H](C)CO)C(=O)c2cc(NC(=O)Nc3cccc4ccccc34)ccc2O1 | 11 | -2 | 1.7* | -3 | -2
O=C(CNS(=O)(=O)c1ccccc1)N/N=C\c1ccc(Cl)cc1 | 8 | / | / | / | /
Cc1noc(C)c1S(=O)(=O)Nc1ccc2c(c1)C(=O)N([C@@H](C)CO)C[C@@H](C)[C@@H](CN(C)Cc1ccc(C(F)(F)F)cc1)OCCCC[C@@H](C)O2 | -14 | 27* | 0 | 0 | 0
CC(=O)N1[C@@H]2CN(S(=O)(=O)c3cccc(C)c3)c3ccccc3[C@@H]2[C@@H]1CO | 5 | / | / | / | /
CCCN1C[C@@H](C)[C@H](OC)CN(C)C(=O)c2cc(NC(=O)c3ccc(F)cc3)ccc2OC[C@@H]1C | -11 | 4 | 0 | 2 | 0
COc1ccccc1NC(=O)N1CC(=O)N2[C@H](C1)[C@@H](c1ccc(C#Cc3ccccc3)cc1)[C@@H]2CO | -43 | 8 | / | 0 | -2
CCCN(C)C[C@@H]1Oc2ncc(C#CCC(C)C)cc2C(=O)N([C@@H](C)CO)C[C@H]1C | -8 | 1 | 0 | 8 | 1
O=C(CCCc1ccccn1)c1cccc2ccccc12 | / | / | 0 | 2 | 5
CC(C)NC(=O)Nc1ccc2c(c1)C(=O)N([C@H](C)CO)C[C@H](C)[C@H](CN(C)Cc1ccc(-c3ccccc3)cc1)O2 | -25 | 31* | 0 | 0 | 0
Cc1ccc(S(=O)(=O)N2CCN(C(=O)c3ccco3)CC2)cc1 | 1 | 7 | 0 | 3 | 5
COc1ccc(CN2C[C@H](C)[C@@H](OC)CN(C)C(=O)c3ccc(NC(=O)c4nc5ccccc5s4)cc3OC[C@H]2C)cc1 | -35 | 6 | / | -2 | 1
CCN(CCNCC(O)COc1ccccc1C(C)C)c1cccc(C)c1 (stereo unspecified) | 383* | 0 | 0 | 16 | 1
COC(=O)C[C@H]1CC[C@@H]2[C@H](COc3ccc(NC(=O)c4cnccn4)cc3C(=O)N2C)O1 | -1 | -2 | 0 | 57* | -2
CN(C)c1ccc2c(c1)[C@@H]1C[C@@H](CC(=O)NC3CCCCC3)O[C@@H](CO)[C@@H]1O2 | -2 | 8 | -1 | 1 | 0
